Hits are enriched below; roughly 6.5% of the tested compounds scored in any of these assays.
HT1080-NT tox: qHTS for induction of synthetic lethality in tumor cells producing 2HG: qHTS for the HT-1080-NT fibrosarcoma cell line; Potency, µM (top dose mostly 46.1 µM), for inactives: at the highest dose activity, negative = less viability, most hits filed as cytotoxic; HT-1080-NT fibrosarcoma viability, CellTiter-Glo ATP luminescence, 48 h; 360,000 compounds, 1.6% hits;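 note: NT is the 2HG producing partner of a matched IDH1 knockdown line; potency is the fitted concentration of half-maximal effect; 0% = DMSO-treated cells and -100% = media-only wells without cells; nearly all actives have a fitted effect of over 55% in size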
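Toxicity toward the 2HG-producing NT line was scored as %Activity, normalised to DMSO and no-cell wells, from CellTiter-Glo luminescence after 48 hours' treatment.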
TGFb inhibitor: qHTS for Inhibitors of TGF-b | Potency, µM (highest dose often 46.1 µM), for the others: top-dose activity, negative = inhibition, hits mostly inhibitors | HepG2 CAGA-GFP TGF-b/SMAD3 reporter, GFP fluorescence, 18 h; TGF-beta stimulated, 500 pg/mL final | AID 588855, 2011 | 410,000 compounds, 1.2% hits; note: potency is the fitted concentration of half-maximal effect; % is set by controls: 0 for no effect and ±100 for the full control effect; nearly all actives have a fitted effect of over 65% in size
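GFP signal (ex488/em500-530) from TGF-beta-stimulated HEPG2 CAGA-GFP cells, 500 pg/mL final, 18 h at 37 degrees C in DMEM plus 1% FBS, normalized to unstimulated and DMSO-stimulated controls.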
IL-1B inflam inh: qHTS for Inhibitors of Inflammasome Signaling: IL-1-beta AlphaLISA Primary Screen | AID 743279, 2014 | 360,000 compounds, 4.7% hits | activity change, % at 57.5 µM | THP-1 LPS/ATP IL-1B secretion, AlphaLISA, 16 h; active compounds read low; in the data active = activity change below about -50%; inconclusive = mostly about -30% to -49%; note: % is set by controls: 0 for no effect and ±100 for the full control effect
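Secreted IL-1B measured by AlphaLISA bead assay after 16 h compound exposure of THP-1 cells; compounds (final up to 57.5 uM) added 1 h before LPS (250 ng/mL) and ATP (1.25 mM) stimulation; lower signal means less secretion.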
HepG2 viability: qHTS for Inhibitors of TGF-b: Cytotox Counterscreen | 410,000 compounds, 0.76% hits | Potency, µM (top dose mostly 46.1 µM), without a hit: top-dose activity change, negative = cytotoxicity, usual class: cytotoxic | HepG2 CAGA-GFP viability, ATP luminescence, 18 h | AID 588856, 2011; note: potency is the fitted concentration of half-maximal effect
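CellTiter-Glo luminescence gave cytotoxicity after 18 hours at 37 degrees C. The cells were HepG2 CAGA-GFP in 1% FBS DMEM, stimulated with 500 pg/mL TGF-beta after compound addition. %Activity was normalised to no-cell wells (complete cell-killing) and DMSO (no toxicity), and curves were fitted and classified.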
HT1080 IDH1KD tx: qHTS for induction of synthetic lethality in tumor cells producing 2HG: qHTS for the HT-1080-IDH1KD cell line; HT-1080 IDH1 knockdown viability, ATP luminescence, 48 h; Potency, µM (top dose mostly 46.1 µM), for the others: at the top dose activity, negative = toxicity, actives largely listed as cytotoxic; 360,000 compounds, 2% hits;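 note: potency is the fitted concentration of half-maximal effect; 0% = DMSO wells and -100% = cell-free medium wells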
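Viability of IDH1-knockdown HT-1080 fibrosarcoma cells was assessed by CellTiter-Glo after 48 h at 37 °C with titrated compound; concentration-effect curves were classified by fit quality and response size.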
Giardia kill: Small Molecules that selectively kill Giardia lamblia: qHTS; Giardia lamblia trophozoite viability; activity change, % at 7.66 µM, hits read low; 340,000 compounds, 0.15% hits; in the data active = activity change below about -80%; inconclusive = between about -30% and that limit;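 note: parasites exposed to compound for two days anaerobically before the ATP read; % is set by controls: 0 for no effect and ±100 for the full control effect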
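ATP-content bioluminescence gauges trophozoite survival. Cells (100/well) receive compound and incubate anaerobically for 48 hrs at 37 deg C; detection reagent follows for 15-30 min at room temperature.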
Numbers without * were called inactive; u = inconclusive; x = not tested or not shown; [ ] = remark or other dose. Unless noted, calls come from the whole dose curve; as a rule, active = well fitted curve in the direction sought with a large enough effect; inconclusive = small, poorly fitted or top-dose-only effect, or another doubt; inactive = no such curve, though single readings can be large; an effect the other way counts as inactive or inconclusive.

SMILES | HT1080-NT tox | TGFb inhibitor | IL-1B inflam inh | HepG2 viability | HT1080 IDH1KD tx | Giardia kill
O=C(C[C@H]1C[C@H](C(=O)N2CCCCC2)[C@@]2(CCc3ccccc3)c3[nH]c4ccc(Cl)cc4c3CCN2C1=O)NCCCn1ccnc1 | u | u | -58* | -104% | u | 11
O=S(=O)(Nc1cc2nc3ccccc3nc2n1Cc1ccccc1)c1ccc(Cl)cc1 | u | u | -91* | -22% | -6% | 4
COc1ccc(NC(=S)N2CCC(Cc3ccccc3)CC2)cc1 | -4% | -22% | -58* | -15% | 0% | 10
COc1ccc(NC(=O)C2Cc3c(-c4cccc(NC(C)=O)c4)ccnc3O2)cn1 (stereo not given) | u | u | 60 | -10% | u | x
CCOC(=O)C1CCN(C(=O)COC(=O)c2ccc([N+](=O)[O-])o2)CC1 | 6% | 18µM* | 0 | 13µM* | -3% | u
CCOC(=O)C(C)Sc1nc(=O)n2cc(C)ccc2n1 (stereo not given) | 17% | 2% | -101* | 3% | 18% | 25
Cc1nn(Cc2ccc(Cl)cc2)c(=O)n1N(C)c1ncc(C(F)(F)F)cc1Cl | -21% | 0% | 5 | 1% | -19% | 0
Cc1cccc(C=CC(=O)c2ccccc2)c1 | -2% | u | -28 | -29% | -16% | 10
COC(=O)c1sc2nc(C)nc(SCC(=O)C(C)(C)C)c2c1C | -1% | -9% | 34 | -8% | 2% | -2
Clc1cccc(-c2nc(NCc3cccnc3)c3ccccc3n2)c1 | u | u | -58* | -37% | u | -17
CN(C)c1ccc(C(=O)c2ccc(O)cc2O)cc1 | -7% | 0% | 40 | -15% | -15% | 1
Cn1ncc([N+](=O)[O-])c1C(=O)Nc1cccc2ccccc12 | -1% | -1% | 7 | -24% | -3% | 14
COc1cccc(/C=C2/SC(=S)N(CCCC(=O)Nc3ccc(O)cc3)C2=O)c1 | u | u | -85* | -72% | u | u
O=C1c2ccccc2C(=O)c2c1ccc(C(=O)N1CCCCC1)c2NCCO | 5% | u | -7 | 9% | 17% | -18
O=C(Nc1cccc2ncccc12)c1cc([N+](=O)[O-])ccc1Cl | u | 2% | -88* | -17% | -18% | -14
Oc1cc(NCc2ccc(F)cc2)cc2cccnc12 | x | u | x | 11µM* | x | 10
CC1(C)CC(=O)C(=Cc2cn(-c3ccccc3)nc2-c2ccc(Cl)cc2)C(=O)C1 | 18% | 12% | 0 | 14% | u | 1
O=CNc1cc(-c2ccc(C(=O)NC3CC3)cc2)cn2c(-c3ccccc3)cnc12 | 6.5µM* | -16% | u | -16% | 5.8µM* | x
O=C(/C=C/c1ccco1)Nc1ccc(Oc2ccc(Cl)cc2)cc1 | 5.8µM* | -17% | -7 | -22% | 4.1µM* | 10
Cc1ccc(C)c(Cn2nnc3c(=O)[nH]c(C4CCN(S(=O)(=O)c5ccc(S(=O)(=O)N(C)C)cc5)CC4)nc32)c1 | -11% | 2% | u | -2% | 0% | 0
CC(=O)N1c2ccc(S(=O)(=O)NCCC(=O)Nc3ccccc3C)cc2CC1C (stereo not given) | 2% | 2% | 17 | 5% | 0% | -6
Cc1ccc(NC(=O)NNS(=O)(=O)c2ccc(Br)cc2)cc1 | -5% | 0% | -1 | -1% | 0% | -18
O=C(c1ccc(S(=O)(=O)Cc2cc(F)ccc2F)c([N+](=O)[O-])c1)N1CCCC1 | u | u | -108* | 0% | 21µM* | 23
O=C(O)CSc1cccc2cccnc12 | 5% | u | 6 | -21% | 11% | 21
CC(=O)N1CCN(c2ccc(NC(=O)c3ccc(C)c([N+](=O)[O-])c3)cc2)CC1 | 1% | 26% | -28 | 3% | 0% | 20
SMILES | HT1080-NT tox | TGFb inhibitor | IL-1B inflam inh | HepG2 viability | HT1080 IDH1KD tx | Giardia kill
O=C(O)CNC(=O)CCCn1nnc2ccccc2c1=O | 3% | 4% | -1 | 1% | -3% | 6
CC1CCN(c2nc3ccccc3n2CC(=O)c2ccccc2)CC1 | 1% | 2% | 4 | -20% | -11% | 4
CCC(C)Sc1cc(-c2nc3cc(C)ccn3c2NC2CCCCC2)ccc1OC (stereo not given) | 21µM* | u | -81* | -59% | u | 25
Cc1noc(/C=C/c2cccnc2)c1[N+](=O)[O-] | 21µM* | u | -94* | -75% | u | u
Cc1ccc(Nc2ccc([N+](=O)[O-])cn2)cc1Cl | -14% | -16% | u | -39% | -5% | 10
COc1ccccc1/C=C/C(=O)Nc1ccc2c(c1)OCCO2 | -24% | -20% | -58* | 8% | u | -11
O=S(=O)(c1ccc(NC(=S)Nc2ccccc2)cc1)N1CCOCC1 | 16% | -10% | 41 | 6% | 18% | -12
Cc1cccc(CCNC(=O)c2oc3c(C)c(C)ccc3c2C)n1 | 17% | 3% | 0 | -16% | 8% | 4
O=C(CSc1ccccc1C(=O)N1CCN(c2ccccc2)CC1)N1CCCC1 | 1%[9.24 µM] | -7% | 6 | 3% | 2% | -3
CC1(Cc2ccccc2Cl)C(=O)Nc2cc(-c3ccccc3Cl)ccc21 (stereo not given) | u | u | -2 | 18µM* | u | x
OCCNCc1ccc(-c2ccccc2)cc1 | -7% | -32% | -20 | -29% | -11% | 4
O=C(CN1C2=NCCN2c2ccccc21)C12CC3CC(CC(C3)C1)C2 | 21µM* | 56% | u | -7% | -1%[9.24 µM] | -20
O=C(Cc1ccccc1)N/N=C/c1ccc([N+](=O)[O-])s1 | u | u | -1 | -79% | u | -91*
COC(=O)[C@]12CCCCC=C1N(Cc1ccc(Cl)cc1Cl)C(=O)[C@H](CC(=O)NCCCCc1ccccc1)C2 | u | x | -51* | x | u | x
Cc1ccc(S(=O)(=O)N2CCC(C(N)=O)CC2)c(C)c1C | 0% | -4% | 22 | 12% | 0% | -8
